# PubChem BioAssay AID1053180 (Broad Institute, 2014)
# Several values for one entry are separate records, joined by “and”; a condition that tells them apart may be missing. Equal values may be shown once. Hit rate of the full screen: of about 9,600 compounds, about 20 (0.2%) were called active.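 Rule for the calls: active = highest normalized replicate activity of 15 or more, or at least half the replicates reach 15 or more; inactive = neither condition met.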 Shown is part of a subset that was picked to be rich in actives. The source holds several records for some structures; these can differ, active in one and inactive in another.
# Assay: activators of Pax4 gene expression, primary screen, RT-PCR, mouse alpha TC1 cells, single point (AID 1053180);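 note: Pax4 Ct normalized to GAPDH with activation seen as lower delta delta Ct; plate controls were plate neutral control wells for no effect and Pax4 plasmid positive control for full effect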
# Conditions: Pax4 mRNA qPCR, 6 days, at 10 µM, stronger effect = higher value, 100% = Pax4 plasmid added at qPCR
row,Structure (SMILES),activation
1,CN(C)C(=O)c1cccc(-c2ccc([C@@H]3[C@@H](CO)N4CCCCN(CC5CCOCC5)C[C@@H]34)cc2)c1,0.001% (inactive)
2,O=C(C[C@@H]1C[C@H]2c3cc(NC(=O)NC4CCCC4)ccc3O[C@H]2[C@H](CO)O1)NCc1ccccc1F,0.02% (inactive)
3,C[C@H]1CNC(=O)[C@@H](Cc2ccc(C(F)(F)F)cc2)CCn2nncc2COC1,7.98% (active)
4,Cc1noc(C)c1S(=O)(=O)Nc1ccc2c(c1)C(=O)N([C@H](C)CO)C[C@H](C)[C@H](CN(C)Cc1ccc(C(=O)O)cc1)OCCCC[C@H](C)O2,-0.0005% (inactive)
5,N#C[C@@H]1[C@@H](c2ccccc2-c2ccccc2F)[C@@H](CO)N1C(=O)Cc1ccccc1,0.0105% (inactive)
6,CCS(=O)(=O)Nc1ccc2c(c1)C(=O)N(C)[C@@H]1CC[C@H](CC(=O)NC3CCCCC3)O[C@@H]1CO2,0% (inactive)
7,Cc1ccc(S(=O)(=O)N(C)C[C@@H]2OCCCC[C@@H](C)Oc3ccc(NC(=O)c4ccncc4)cc3C(=O)N([C@@H](C)CO)C[C@H]2C)cc1,0% (inactive)
8,C/C=C/c1ccc([C@@H]2[C@H](CO)N3CCCCN(S(=O)(=O)c4ccc(OC)cc4)C[C@@H]23)cc1,0.0005% (inactive)
9,CO[C@@H](CN(C)Cc1cc(F)ccc1F)[C@@H](C)CN(C(=O)Nc1ccc(C(F)(F)F)cc1)[C@H](C)CO,19.2% (active)
10,COc1ccc2c3c(n(C)c2c1)[C@@H](CO)NCC31CCN(CC2CCCCC2)CC1,0.027% (inactive)
11,O=C(C[C@@H]1CC[C@H]2[C@@H](COC[C@H](O)CN2S(=O)(=O)c2cccc(F)c2)O1)NCc1ccncn1,0.011% (inactive)
12,C/C=C/c1ccc(C2[C@@H]3CN(C(=O)Nc4ccc(C(F)(F)F)cc4)C[C@H]2N3)cc1 (stereo partly specified),32.9% (active) and 0.0565% (inactive)
13,CC(C)CN(C[C@H]1N[C@H](CO)[C@@H]1c1ccccc1)C(=O)C1CCCCC1,0% (inactive)
14,O=C(Nc1ccc(F)cc1)N1C[C@@H]2N[C@H](C1)C2c1ccc(/C=C/c2ccccc2)cc1 (stereo partly specified),1.76% (inactive)
15,COc1cccc(-c2ccc3c(c2)O[C@H](CN(C)Cc2cccnc2)[C@H](C)CN([C@@H](C)CO)S3(=O)=O)c1,0.057% (inactive)
16,CC(C)CC#Cc1ccc([C@H]2[C@@H](CO)N3CCCCN(C(=O)Nc4ccccc4)C[C@@H]23)cc1,0.0025% (inactive)
17,CN(C)C(=O)C[C@H]1C[C@@H]2c3cc(NC(=O)Nc4ccc(F)cc4)ccc3O[C@@H]2[C@@H](CO)O1,0.013% (inactive)
18,C[C@H](CO)N1C[C@H](C)[C@@H](CN(C)Cc2ccccc2)Oc2c(NC(=O)Cc3cn(C)c4ccccc34)cccc2C1=O,13.8% (active)
19,O=C(c1cccc(F)c1)N1CC(=O)N2[C@@H](CO)[C@H](c3ccc(C4=CCCCC4)cc3)[C@@H]2C1,0.025% (inactive)
20,COc1ccc(S(=O)(=O)Nc2ccc3c(c2)C(=O)N([C@@H](C)CO)C[C@H](C)[C@H](CN(C)S(=O)(=O)c2ccc(Cl)cc2)OCCCC[C@H](C)O3)cc1,0.0535% (inactive)
21,Cc1nn(C)cc1NC(=O)C[C@@H]1CC[C@@H]2[C@@H](COc3ccc(NC(=O)c4cccc(F)c4)cc3C(=O)N2C)O1,0.0025% (inactive)

row,Structure (SMILES),activation
1,CC(C)NC(=O)Nc1ccc2c(c1)C(=O)N([C@H](C)CO)C[C@H](C)[C@@H](CN(C)C(=O)C1CCCCC1)OCCCC[C@H](C)O2,-0.0015% (inactive)
2,COc1ccc2c3c([nH]c2c1)[C@H](CO)N(Cc1ccccc1F)CC31CN(CC2CC2)C1,0.011% (inactive)
3,COc1cccc(-c2cccc(-c3nc(C(=O)O)cc4c3[C@H](CCO)N(S(=O)C(C)(C)C)C4)c2)c1 (stereo partly specified),0.001% (inactive)
4,CO[C@H]1CC[C@@H]2CCOc3c(C#N)cccc3C(=O)N(C)C[C@@H](OC)[C@@H](C)C(=O)N(C)C[C@H]1O2,-0.0005% (inactive)
5,N#C[C@@H]1[C@H](c2ccccc2C2=CCCCC2)[C@H](CO)N1C(=O)CN1CCOCC1,0% (inactive)
6,CNC[C@H]1Oc2cc(C#Cc3ccccc3OC)ccc2S(=O)(=O)N([C@@H](C)CO)C[C@@H]1C,0.371% (inactive)
7,COc1ccc2c3c(n(C)c2c1)[C@H](CO)N(CC1CC1)CC31CN(C(=O)c2ccc3c(c2)OCO3)C1,0.0045% (inactive)
8,O=C(C[C@@H]1C[C@@H]2c3cc(NS(=O)(=O)c4ccccc4)ccc3O[C@@H]2[C@H](CO)O1)NCC(F)(F)F,0.001% (inactive)
9,C[C@@H]1CCCCO[C@H](CN(C)C(=O)c2ccncc2)[C@H](C)CN([C@H](C)CO)C(=O)c2cc(NS(=O)(=O)c3cccs3)ccc2O1,0.001% (inactive)
10,COc1ccccc1NC(=O)N1C[C@@H]2N[C@H](C1)C2c1ccc(-c2cccc(C#N)c2)cc1 (stereo partly specified),0.02% (inactive) and 0.24% (inactive)
11,COc1ccc(C(=O)N2C[C@H]3[C@@H](c4ccccc42)[C@@H](CO)N3C(=O)Cc2ccccn2)cc1,0% (inactive)
12,COc1ccc(-c2ccc(C3[C@@H]4CN(S(=O)(=O)c5ccccc5C)C[C@H]3N4)cc2)cc1 (stereo partly specified),0.369% (inactive) and 0.0145% (inactive)
13,O=C(C[C@@H]1CC[C@H]2[C@@H](COC[C@@H](O)CN2C(=O)Cc2ccccc2)O1)NC1Cc2ccccc2C1,0.021% (inactive)
14,COCC(=O)Nc1ccc2c(c1)[C@H]1C[C@@H](CC(=O)N[C@@H](C)c3ccccc3)O[C@@H](CO)[C@H]1O2,0.004% (inactive)
15,COc1ccc2c3c(n(C)c2c1)[C@@H](CO)N(CC1CC1)CC31CN(C(=O)c2ccc3c(c2)OCO3)C1,8.42% (active)
16,C[C@H]1CNC(=O)[C@H](Cc2ccc(C(F)(F)F)cc2)CCn2nncc2COC1,2.47% (inactive)
17,CCS(=O)(=O)N1Cc2cc(C(=O)NCCOC)nc(-c3cccc(-c4ccncc4)c3)c2[C@H]1CCO,0% (inactive)
18,C(=C\c1ccc(C2[C@@H]3CN(Cc4nccs4)C[C@H]2N3)cc1)/c1ccccc1 (stereo partly specified),0.714% (inactive) and 0.0635% (inactive)
19,CN(C)C(=O)c1ccc(-c2ccc([C@@H]3[C@@H](CO)N4C(=O)CN(C(=O)CC5CC5)C[C@H]34)cc2)cc1,0.005% (inactive)
20,COc1ccc(CN2[C@@H]3CN(C(=O)NC(C)C)c4ccccc4[C@@H]3[C@@H]2CO)cc1,-0.0005% (inactive)
21,O=S(=O)(c1ccc(F)cc1)N1CCCCN2[C@H](CO)[C@H](c3ccc(-c4cncnc4)cc3)[C@H]2C1,0.001% (inactive)

row,Structure (SMILES),activation
1,O=C(NCc1ccccc1)[C@H]1[C@H](CO)[C@H]2Cn3c(cccc3=O)[C@@H]1N2C(=O)Cc1ccccn1,0% (inactive)
2,N#Cc1cccc(-c2ccc(C3[C@@H]4CN(C(=O)Nc5ccc(C(F)(F)F)cc5)C[C@H]3N4)cc2)c1 (stereo partly specified),8.39% (active) and 0.03% (inactive)
3,O=C(C1CCOCC1)N1CC(=O)N2[C@H](C1)[C@@H](c1ccc(-c3cccnc3)cc1)[C@@H]2CO,0% (inactive)
4,COc1cccc(-c2ccc(C3[C@@H]4CN(Cc5ccccn5)C[C@H]3N4)cc2)c1 (stereo partly specified),0.0705% (inactive) and 213% (active)
5,Fc1cccc(CN2C[C@@H]3N[C@H](C2)C3c2ccc(/C=C/c3ccccc3)cc2)c1 (stereo partly specified),3.54% (inactive) and 8.86% (active)
6,CO[C@@H]1CN(C)C(=O)c2ccc(NC(=O)Nc3cc(F)ccc3F)cc2OC[C@H](C)N(C(=O)c2ccccn2)C[C@@H]1C,0.0015% (inactive)
7,Cc1noc(C)c1S(=O)(=O)N(C)C[C@H]1Oc2ccc(NC(=O)c3ccncc3)cc2CC(=O)N([C@H](C)CO)C[C@H]1C,-0.009% (inactive)
8,c1cc(-c2ccc(C3[C@@H]4CN(Cc5nccs5)C[C@H]3N4)cc2)ccn1 (stereo partly specified),0.0255% (inactive)
9,N#Cc1cccc(-c2ccc(C3[C@@H]4CN(Cc5ccccc5)C[C@H]3N4)cc2)c1 (stereo partly specified),2.74% (inactive) and 0.113% (inactive)
10,N#Cc1ccc(-c2ccc([C@@H]3[C@@H]4CN(Cc5cocn5)C[C@H]3N4)cc2)cc1,0.128% (inactive)
11,COCC(=O)N1[C@H](CO)[C@@H]2c3ccccc3N(C)C[C@@H]21,0.0025% (inactive)
12,COc1ccccc1-c1ccc([C@H]2[C@@H](CO)N[C@@H]2CNC(=O)C2CC2)cc1,0.001% (inactive)
13,O=C(NC1CCCC1)N[C@H]1C=C[C@H](CC(=O)N2CCOCC2)O[C@H]1CO,0.0045% (inactive)
14,CO[C@@H]1CC[C@H]2CCOc3c(C#N)cccc3C(=O)N(C)CCCC(=O)N(C)C[C@H]1O2,0.001% (inactive)
15,COCC(=O)N1C[C@@H](C)[C@@H](OC)CN(C)C(=O)c2ccc(NC(=O)Nc3cccc(F)c3)cc2OC[C@H]1C,-0.0005% (inactive)
16,CO[C@H]1CN(C)C(=O)c2cc(NC(=O)C3CCCCC3)ccc2OC[C@@H](C)N(C(=O)c2ccccc2)C[C@@H]1C,-0.0005% (inactive)
17,C(=C\c1ccc(C2[C@@H]3CN(Cc4ccc5c(c4)OCO5)C[C@H]2N3)cc1)/c1ccccc1 (stereo partly specified),10.3% (active) and 0.0555% (inactive)
18,C/C=C/c1ccc([C@@H]2[C@H](CO)N(C(C)=O)[C@H]2CN(C(C)=O)C2CCCC2)cc1,0.004% (inactive)
19,O=C(c1ccc2c(c1)OCO2)N1C[C@@H]2N[C@H](C1)C2c1ccc(/C=C/c2ccccc2)cc1 (stereo partly specified),0.452% (inactive) and 0.1% (inactive)
